# Screening results from PubChem BioAssay.
# An excerpt weighted towards active compounds, which were near 1.6% of everything screened.
# eIF4H FP inh = inhibitors of RNA binding by human eIF4H; eIF4H fluorescence polarization binding assay; AID 2012; actives 0.94% (n = 290,000); inhibition, % at 35 µM; Q15056;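 note: calls also rest on retests at 20 µM and on dose response follow-up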
# PERK inhibitor = blocks human PERK kinase; Q9NZJ5; CHO PERK-DD fusion, SEAP luminescence translation reporter; inhibition, % at 5.6 µM; actives 0.17% (n = 220,000);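 active = inhibition above the mean inhibition of all tested compounds plus 3 SD, set separately per screening campaign, cut at about 2.9% in these data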;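 note: PERK kinase domain activated by AP20187 dimerizer at 100 nM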
# PABP1 MLLE inh = inhibitors of microRNA-mediated deadenylation, human PABP1 MLLE binding | P11940 | GST-MLLE / FITC-PAM2 fluorescence polarization | inhibition, % at 20 µM | actives 0.36% (n = 360,000); in the data active = inhibition above about 35%, passing the limit was not always enough
# eIF4E-4G inh = blocks eIF4E binding to eIF4G. P63073+Q04637. AID 782. TR-FRET eIF4E-eIF4GI(517-606) binding, 2 h. inhibition, % at 21.7 µM. actives 0.37% (n = 220,000);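 active = inhibition above about 30%, limit read from the data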
# PABP polyA inh = PABP-poly(A) binding inhibition. actives 1% (n = 290,000). calls only at 35 µM. PABP-poly(A) RNA binding, fluorescence polarization. P11940;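 note: calls also rest on retests at 20 µM and on dose response follow-up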
# Numbers stand for hits; i = inactive; ? = inconclusive; nt = not tested or not shown; + = active, no number. Unless noted, the rule behind the calls is not given here.
SMILES,eIF4H FP inh,PERK inhibitor,PABP1 MLLE inh,eIF4E-4G inh,PABP polyA inh
COC(=O)c1ccc(NS(=O)(=O)c2ccc3[nH]c(=O)oc3c2)cc1,65.5,nt,i,nt,i
CCOC(=O)C1=C(C)Nc2ccc(C)cc2S1,i,i,50.1,i,i
CCOc1ccc(-n2nnnc2SCC(=O)Nc2cccc(O)c2)cc1,i,nt,i,nt,i
O=c1[nH]cnc2scc(-c3ccc(-c4ccccc4)cc3)c12,i,i,i,i,+
CSc1ccccc1NC(=S)Nc1ccc(S(N)(=O)=O)cc1,i,i,36,i,i
O=c1[nH]c(=O)c2[nH]c(=S)n(-c3ccccc3)c2[nH]1,nt,nt,i,nt,nt
Fc1ccccc1NC(=S)Nc1cccc2cnccc12,57.8,i,37.0,i,i
CC1CN(S(=O)(=O)c2cccc(C(=O)OC(C)C(=O)NC3CCCCC3C)c2)CC(C)O1 (centres undefined),i,nt,i,nt,i
O=C(Cn1nc(-c2ccc3c(c2)OCCO3)ccc1=O)Nc1cccc(NC(=O)c2ccccn2)c1,i,i,nt,i,i
Cc1cccnc1NC(=S)NC(=O)c1oc2ccccc2c1C,i,nt,40.2,nt,i
CC(CNc1ccccc1O)C(=O)O (centres undefined),i,i,76.0,i,i
COc1cc(C2C3=C(COC3=O)Oc3cc4c(cc32)OCO4)cc(OC)c1O (centres undefined),nt,nt,i,nt,nt
NS(=O)(=O)c1ccc(-c2ccc(/C=C3\NC(=S)NC3=O)o2)cc1,78.8,nt,i,nt,i
CCOC(=O)COc1nc(-c2ccc(C)cc2)cc(-c2ccco2)c1C#N,i,i,i,i,i
NC(=O)CSc1nnc(CSc2ncccn2)n1-c1ccccc1,i,3.0,i,i,i
CCCN(CC(=O)Nc1ccccc1C)C(=O)COC(=O)CSc1ccc([N+](=O)[O-])cc1,nt,nt,40,nt,nt
CC1=C(C(=O)N(C)C)CC(CC(=O)NCc2cccc3ccccc23)C(=O)N1CCCN1CCCC1=O (centres undefined),nt,nt,i,nt,nt
C/C(=N\N=C1\NC(=O)C(CC(=O)Nc2ccc(Cl)cc2)S1)c1ccco1 (centres undefined),i,i,i,i,+
Cn1c(SCc2c(F)cccc2Cl)nc2c(c1=O)SCC2,i,i,i,i,i
COn1c2c(c3c4nonc4ccc31)CCCC2,i,i,i,i,+
CC(=O)Nc1ccc(Nc2nc(-c3cc4ccccc4oc3=O)cs2)cc1,i,nt,i,nt,i
C=CCSC1=C(C#N)C(c2ccccc2OCC)C(C#N)C(=O)N1 (centres undefined),i,i,41,i,i
CCOC(=O)c1c(-c2ccc(C)o2)csc1N,52.4,i,i,i,+
C(=NN=C1c2ccccc2-c2ccccc21)c1ccc2c(c1)OCO2,nt,nt,i,nt,nt
Cc1ccc(C(=O)NC(=S)Nc2ccc(N3CCN(C(=O)c4ccco4)CC3)cc2)cc1,i,nt,40.4,nt,i
SMILES,eIF4H FP inh,PERK inhibitor,PABP1 MLLE inh,eIF4E-4G inh,PABP polyA inh
Clc1ccc(-c2cn3cccnc3n2)cc1,i,i,i,i,i
Cc1ccc(Nc2nc3ccccc3s2)c(C)c1,i,i,i,i,i
Cc1c(CC(=O)NCCCC(=O)O)c(=O)oc2cc3occ(-c4ccccc4)c3cc12,i,nt,i,nt,i
Cc1nc(NC(=O)COC(=O)/C=C/c2ccco2)c(Cl)cc1Cl,nt,nt,i,nt,nt
C#CCN1[C@@H]2CCN(C2)c2cc(Br)ccc2S1(=O)=O,nt,nt,i,nt,nt
CCc1ccc(CNC(=O)C2Cc3cc(S(=O)(=O)N4CCCC4)ccc3N2C(C)=O)cc1 (centres undefined),i,nt,i,nt,i
O=C(O)c1cccc(-n2cccc2/C=C2\NC(=O)N(Cc3ccc(F)cc3)C2=O)c1,i,i,i,i,+
Cc1ccc2c(c1)c1ccc3c(c1n2C)C(=O)C=CC3=O,i,i,42.1,i,i
Cn1ccc2c(-c3ccc(C(=O)O)cc3)cc3c(c21)C1CCC3C1 (centres undefined),nt,nt,i,nt,nt
C=CCn1c(=O)/c(=C\c2ccccn2)s/c1=C(/C#N)C(=O)NCC1CCCO1 (centres undefined),?,i,i,i,i
CN(C)C1=C(Cl)C(=O)N(c2ccc(Cl)c(Cl)c2)C1=O,i,i,i,i,+
CCOC(=O)c1cc(C(=O)c2ccccc2O)cn2c(=O)c3c(C)c(C)sc3nc12,72.7,i,nt,i,i
CC(C(=O)O)N1C(=O)/C(=C/c2cccn2C)SC1=S (centres undefined),i,i,i,i,+
S=C(NCCCN1CCOCC1)NCCCN1CCOCC1,i,i,41,i,i
Cn1cccc1CC(=O)NNC(=S)Nc1ccc(F)cc1,i,i,i,i,i
O=C(CSc1nnc(-c2ccccc2)o1)n1c2c(c3ccccc31)CCCC2,i,i,nt,i,i
COc1cc(/C=C/C(=O)Nc2nnc(C(C)(C)C)s2)cc(OC)c1OC,i,i,41,i,i
O=C(O)c1ccccc1C(=O)Nc1ccc(S(=O)(=O)NC2CCCCC2)cc1,i,i,i,i,i
CCc1nc2c(OCc3ccc(Cl)cc3)cccn2c1N(C)C(=O)c1ccc2c(c1)OCO2,nt,nt,i,nt,nt
CN1CCN(C(=O)CCNC(=O)Cn2ccc3ccccc3c2=O)CC1,i,i,i,i,i
Clc1ccc(N=c2ssnc2Cl)nc1,i,i,i,i,i
CC(=O)NC(Cc1ccccc1F)C(=O)NC1CCN(C(=O)Nc2ccc(C)cc2)CC1 (centres undefined),i,nt,i,nt,i
COCCN(CCOC)Cc1c(O)ccc2c1O/C(=C\c1ccc(C)o1)C2=O,51.1,nt,i,nt,i
CCN=c1scc(C)n1/N=C/c1cc(Br)c(O)c(Br)c1,i,i,i,i,i
CCn1nnc(NC(=O)COc2ccc([N+](=O)[O-])cc2)n1,i,3.0,i,i,i
SMILES,eIF4H FP inh,PERK inhibitor,PABP1 MLLE inh,eIF4E-4G inh,PABP polyA inh
Cc1cc(C)c2c(N)c(C(=O)NC3CCCC3)sc2n1,+,i,i,i,+
CS(=O)(=O)Nc1ccc(C2=NN(S(=O)(=O)c3ccc(F)cc3)C(c3ccco3)C2)cc1 (centres undefined),+,i,i,i,i
NC(=O)c1sc2nc3c(c(-c4ccco4)c2c1N)CCC3,97.0,i,i,i,+
O=C(OCC(=O)N1CCCCCC1)c1ccc([N+](=O)[O-])cc1Cl,i,i,i,i,i
N#C/C(=C\c1ccc(-c2cccc(Cl)c2)o1)C(=O)Nc1cccc2cccnc12,81.7,i,i,i,+
Cc1cc(NC(=O)CC#N)n(-c2ccccc2)n1,78,i,i,i,i
O=C(NC(c1ccccc1)c1ccccc1)C1(c2cccs2)CCOCC1,?,i,i,i,+
Cc1ccc(OCC(=O)Nc2ccc([N+](=O)[O-])cc2)cc1,i,i,i,i,i
c1ccc(-c2csc(NC3=NCCCCC3)n2)cc1,2.5,i,i,i,+
Cc1cccn2c(=O)c3cc(C(N)=S)c(=N)n(CCCOC(C)C)c3nc12,i,i,i,i,i
COc1ccc(N2CCN(C(=O)CCNC(=O)Cn3ccc4ccccc4c3=O)CC2)cc1,i,i,i,78,i
